From PubChem BioAssay (NCI)
Compounds without any hit were thinned out: in the full panel of roughly 83,000, 20% have a hit.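 The endpoint reported here, percent growth, reads 100 for growth as untreated, 0 for no net growth and -100 for all cells dead.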 Active and inactive are the calls of the source. Rule for the calls: active = growth percent below 10; inactive = the rest.

Each compound was assayed on A498 renal (assay: NCI-60 one-dose screen, 48 h (100 = growth as untreated, 0 = no growth, -100 = all killed)). Details: 10 µM unless noted.
With `CC(C)=CCC[C@](C)(O)[C@H]1CC[C@]2(C)[C@@H]1CC[C@@H]1[C@@]3(C)CC[C@H](N)C(C)(C)[C@@H]3CC[C@]12C` the growth was 106% (inactive). With `Cc1cc2nc(C(Cl)Cl)nc(-c3ccc(S(=O)(=O)N(C)C)cc3)n2n1` the growth was 90.9% (inactive). `CCCCCCNC(=O)Oc1ccc(/C(=C(/C)c2ccc(OC)cc2)c2ccc(OCCN3CCCCCC3)cc2)cc1` was tested, and the growth was 64.2% (inactive). For `Cc1nc(/N=C(N)/N=C(\N)c2cccc(Br)c2)sc1C`, the growth was 43.5% (inactive). With `O=c1nc(Nc2ccc([N+](=O)[O-])cc2O)sc2ccccc12` the growth was -7.49% (active). For `C#CCOc1ccc(-c2csc(NC(=O)C=C)n2)cc1NS(=O)(=O)c1cccc2c(N(C)C)cccc12`, the growth was 79.8% (inactive). In the case of `COc1ccc(C2CC(c3cccc(OCCCCOc4cccc(C5=NOC(c6ccc(OC)cc6)C5)c4)c3)=NO2)cc1` (stereo not given), the growth is reported as 111% (inactive). In the case of `Cc1ccc(OCc2occc2C(=O)N2CCOCC2)cc1`, the growth is reported as 98.1% (inactive). For `O=S(=O)(NCCCNc1nccc(-c2[nH]c(-c3ccccc3)nc2-c2ccc(F)c(O)c2)n1)c1cccc2ccccc12`, the growth was 73.1% (inactive). For `CCc1cc(OC(=O)N2CCC(N3CCCCC3)CC2)ccc1Nc1cc(-c2ccc(-n3cccn3)cc2)[nH]n1`, the growth was 71.3% (inactive). With `O=C(COc1ccc(/C=C2\C(=O)Nc3ccc(F)cc32)cc1)Nc1ccccc1` the growth was 99% (inactive). For `CC1=C(C)C(=O)C(Nc2cccc(C(=O)OC(C)(C)C)c2)=CC1=O`, the growth was 66.9% (inactive). `Cn1cc(-c2nnc(N)nc2-c2c[nH]c3ccc(F)cc23)c2cc(Br)ccc21` was tested, and the growth was 3.05% (active). For `Cn1c(SCC(=O)c2ccc(F)cc2)nc2ccccc2c1=O`, the growth was 99.5% (inactive). `CN1CCN(c2ccc(Nc3nc(NCCCNS(=O)(=O)c4cccc5ccccc45)c4sccc4n3)cc2)CC1` was tested, and the growth was -70.5% (active). `CCCCCC[n+]1ccc(SCC(=O)n2ccc3ccccc32)c2ccccc21` was tested, and the growth was 115% (inactive). With `COc1ccc(-c2cc(-c3ccc(N(C)C)cc3)n3c(n2)nc2ccccc23)cc1` the growth was 51.8% (inactive). For `CC(=O)N(O)CCCCCNC(=O)CCC(=O)N(O)CCCCCNC(=O)CCC(=O)N(O)CCCCCN(CCCCCCCCCC[P+](c1ccccc1)(c1ccccc1)c1ccccc1)CCCCCCCCCC[P+](c1ccccc1)(c1ccccc1)c1ccccc1`, the growth was -3.27% (active). `CC1=C(C)C(=O)C(Nc2ccc3c(c2)OCCO3)=C(Br)C1=O` was tested, and the growth was 103% (inactive). For `COc1ccc2c(c1)C=CC1(O2)Oc2ccc(OC)cc2C=C1C` (stereo not given), the growth was 7.58% (active). For `C/C(=C(\c1ccc(O)cc1)c1ccc(OCCN2CCCCCC2)cc1)c1ccc(Cl)cc1`, the growth was -91% (active). For `Brc1cccc(-c2cc(-c3ccc4c(c3)OC=CO4)[nH]n2)c1`, the growth was 42.6% (inactive). `COc1ccc(C(C)=C(c2ccc(OCCN(C)C)cc2)c2ccc(OCCN(C)C)cc2)cc1` was tested, and the growth was -38.9% (active). For `NS(=O)(=O)c1ccc(Nc2nc(N/N=C/c3ccc4c(c3)OCO4)nc(Nc3ccccc3)n2)cc1`, the growth was 51.1% (inactive). For `COc1ccc(C2c3[nH]c4ccc(Cl)cc4c3CCN2c2oc(CO)nc2C#N)cc1` (stereo not given), the growth was 68.7% (inactive). For `CCc1cc2c(cc1Cl)nc1c(=O)[nH]c(=O)nc-1n2CCOCC(C)C`, the growth was 76.4% (inactive). With `COc1ccc(-c2c3c(cn2Cc2cccc(OC)c2)-c2oncc2CCC3)cc1` the growth was 96.8% (inactive). For `COc1ccc(/C(=N\NC(N)=S)c2ccc(Cl)cc2)cc1OC`, the growth was -4.86% (active). For `O=C(CSc1nnc(-c2ccc(Cl)cc2)n1-c1ccccc1)Nc1ccccc1Cl`, the growth was 104% (inactive). For `COc1ccc(-c2c(C(N)=O)c(N)n(Cc3nc4ccccc4[nH]3)c(=O)c2C#N)c(OC)c1`, the growth was 102% (inactive). With `COc1ccc(-c2cnc(NC(=O)CCCCCCNC(=O)C(O)(O)C(F)(F)F)s2)cc1` the growth was -44.2% (active). `C#C[C@]1(O)CC[C@H]2[C@@H]3CC=C4c5sc(Nc6cc(C)cc(C)c6)nc5CC[C@]4(C)[C@H]3CC[C@@]21C` was tested, and the growth was -3.87% (active). In the case of `COC(=O)CNC(=O)c1cccc(-c2cc(=O)c3c(OC)c(OC)c(OC)cc3o2)c1`, the growth is reported as 90.8% (inactive). `CCC1=Cc2c(OC)cccc2OC12C=Cc1c(OC)cccc1O2` (stereo not given) was tested, and the growth was 6.92% (active). For `Cc1ccc2c(n1)C(=O)C(Cl)=C(Nc1ccc(C#N)cc1)C2=O`, the growth was 61.6% (inactive). With `Cn1ncc2c(C(=O)c3ccc(F)cc3)nc(C(C)(C)C)nc21` the growth was 58.4% (inactive). For `CN1c2ccccc2Sc2cc(/C=N/Nc3ccnc4cc(Cl)ccc34)ccc21`, the growth was 131% (inactive). With `COCCOc1ccc2ncc(C#Cc3cncc(C(=O)Nc4ccc(CN5CCN(C)CC5)c(C(F)(F)F)c4)c3)n2n1` the growth was -50.4% (active). `O=C(CCCCCCNC(=O)C(O)(O)C(F)(F)F)Nc1ncc(-c2ccccc2)s1` was tested, and the growth was -41.8% (active). With `CCCCN1C(=O)/C(=c2\sc3n(c2=O)C2C(NN=3)N(CC)C(=O)N2CC)c2cc(C)ccc21` (stereo not given) the growth was 96% (inactive).
